Screens from PubChem.
NADH coupling – blocks coupling enzymes of NAD/NADH assays; 65,000 compounds, 0.02% hits; IC50, µM (titrated, usually from 10 µM), inactives show top-dose inhibition; coupled PK/LDH NADH assays, four targets;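 active = single-dose screening hits from any of four coupled enzyme assays that gave an IC50 when retested across doses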;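 also: the DPM-DC format reads NADH fluorescence rather than 340 nm absorbance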
A340 absorber – compounds absorbing at 340 nm. compound absorbance at 340 nm, fold over control. 65,000 tested, under 10 active. fold change at 10 µM;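 active = at 10 µM dose, initial 340 nm absorbance at least 2 fold that of control wells; inactive = change under 2 fold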;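 also: initial absorbance extrapolated from kinetic A340 decline of NADH oxidation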
Autofluor 339 – intrinsic fluorescence of library compounds, ex339/em460 – biochemical, MLSMR library, data from DPM-DC assay, artefact control, profiling panel | compound autofluorescence, ex339/em460 nm, NADH buffer; hits give high values; 1 = no-compound wells, NADH background | fluorescence fold increase at 10 µM | 65,000 compounds, 5.5% hits;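 active = at 10 µM, mean starting fluorescence two-fold or more over control wells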;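 also: signal is the first read of a kinetic run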
MK inhibit – S. pneumoniae mevalonate kinase inhibition | 65,000 compounds, 0.48% hits | AID 555 | purified MK, PK/LDH-coupled NADH absorbance 340 nm | inhibition, % at 10 µM;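 active = ranked among the strongest by inhibition in the single 10 µM screen, a fixed top-ranked set picked for dose follow-up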
DPM-DC inhibit – blocks S. pneumoniae diphosphomevalonate decarboxylase; purified DPM-DC, PK/LDH coupled NADH fluorescence; calls only at 10 µM; 65,000 compounds, 0.49% hits; AID 556;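 active = the 320 compounds with the highest percent inhibition in the single-dose primary screen, excluding strongly autofluorescent ones, cut at about 32% in these data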;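 also: kinetic rate of NADH fluorescence loss reporting ADP formed by the decarboxylase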
PMK inhibit – inhibitors of Streptococcus pneumoniae phosphomevalonate kinase; AID 539; purified PMK, PK/LDH-coupled NADH absorbance 340 nm; 65,000 compounds, 0.49% hits; inhibition, % at 10 µM;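 active = top-ranked compounds by inhibition in the single 10 µM screen, taking a fixed number of the strongest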;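 also: 0% = full reaction with DMSO carrier and 100% = background rate without enzyme reaction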
Numbers without * were called inactive; i = inactive; nt = not tested or not shown; + = active, no number; ! = not confirmed by another sample. Sampled rows, rich in hits. Any-hit rate of the full collection: about 6.8%.

SMILES	NADH coupling	A340 absorber	Autofluor 339	MK inhibit	DPM-DC inhibit	PMK inhibit
O=C(CSc1ccc2nnc(-c3ccccc3)n2n1)NCC1CCCO1 (stereo not drawn)	10.0%	0.99	2.2*	5.0	i	13.0
CCCCn1c2nc3ccccc3nc2c2c(=O)n(C(C)CC)cnc21 (stereo not drawn)	10.0%	1.07	2.1*	1.0	nt	18.0
CCN1C(=O)c2cccc3c(S(=O)(=O)Nc4ccccc4OC)ccc1c23	4.0%	1.07	1.19	1.0	i	5.0
Cc1ccc2nc(N3CCN(C(=O)c4cccs4)CC3)c(C#N)cc2c1	8.0%	0.98	2.44*	1.0	i	11.0
N#Cc1nc(-c2ccccc2)oc1N1CCCCC1	4.0%	1.07	3.74*	4.0	nt	4.0
O=c1nc(-c2ccccc2)cc(-c2ccccc2)[nH]1	3.0%	1.12	2.18*	0.0	nt	5.0
Cc1oc(-c2ccccc2F)nc1CSCC(=O)NCc1ccc2c(c1)OCO2	2.0%	1.03	1.04	0.0	i	5.0
O=c1nc(-c2ccccc2)c2cc(Cl)ccc2[nH]1	12.0%	1.05	3.07*	13.0	i	8.0
CCC1CCCCN1C(=O)Cn1c(=O)n(CCC(=O)NCc2ccco2)c(=O)c2sccc21 (stereo not drawn)	5.0%	0.99	1.11	1.0	i	14.0
CC1CCN(CCCNC(=O)c2coc3nc4ccccc4nc23)CC1	3.0%	1.02	3.35*	7.0	nt	10.0
Cc1nc(NC(=O)CSc2nnnn2Cc2ccccc2)sc1C	8.0%	1	1.12	13.0	i	11.0
C=CCNS(=O)(=O)c1ccc(OCC(=O)OCC)cc1	4.0%	1.03	1.1	6.0	i	1.0
CCn1c(SCC(=O)Nc2ccc(Cl)cc2)nnc1C1CC1	9.0%	0.99	1.03	4.0	i	58.0*
CCCC(=O)Nc1nc2ccc(OCC)cc2s1	6.0%	1.01	1.09	1.0	i	17.0
CC(C)Nc1nc(SCC(=O)Nc2ccccc2)nc(N2CCOCC2)n1	8.0%	1	1.06	4.0	i	13.0
COc1cccc(C(CC(=O)NCc2ccco2)NS(=O)(=O)c2ccc(C)cc2)c1OC (stereo not drawn)	2.0%	1.08	1.07	6.0	i	0.0
O=C(CN(CCc1ccccc1)C(=O)CNS(=O)(=O)c1ccc(F)cc1)NCC1CCCO1 (stereo not drawn)	2.0%	0.96	1.06	4.0	i	3.0
Cc1cc(C)n(CC(O)CN2c3ccccc3Sc3ccccc32)n1 (stereo not drawn)	2.0%	1.03	1.11	5.0	i	0.0
CCOC(=O)N1CCN(C(=O)c2cnn3c(C)c(Cc4ccc(C)cc4)c(C)nc23)CC1	9.0%	1.03	4.13*	3.0	nt	15.0
CCOC(=O)c1[nH]c2cc3c(cc2c1NC(=O)CN1CC(C)CC(C)C1)OCO3 (stereo not drawn)	4.0%	1.07	2.37*	4.0	nt	4.0
O=c1n(CCCN2CCN(c3cccc(Cl)c3)CC2)nc2ccccn12	3.0%	0.98	2.37*	8.0	nt	2.0
CCOC(=O)N1CCC(Nc2nc3ccccc3n3nnnc23)CC1	7.0%	1.04	4.03*	0.0	nt	13.0
CCOc1ccc(OCC(=O)N2CCOCC2)cc1	4.0%	1.05	1.08	11.0	i	0.0
CC1(C)Cc2c(C#N)c(N3CCOCC3)nc(-c3ccccc3)c2CO1	6.0%	1.03	2.24*	5.0	nt	7.0
O=C(NCc1ccc2c(c1)OCO2)c1cc2ncc(Br)cn2n1	7.0%	1.06	1.1	9.0	i	11.0
SMILES	NADH coupling	A340 absorber	Autofluor 339	MK inhibit	DPM-DC inhibit	PMK inhibit
COc1ccc2[nH]c(=O)c(CN(Cc3ccco3)C(=O)c3ccccc3)cc2c1	8.0%	1.06	3.74*	8.0	nt	8.0
CC(C)NC(=O)c1ccccc1NC(=O)CN(c1ccc2c(c1)OCO2)S(C)(=O)=O	1.0%	1.07	1.07	1.0	i	1.0
CC(C)C1N=C2c3ccccc3N=C(SCC#N)N2C1=O (stereo not drawn)	8.0%	1.07	2.57*	7.0	i	8.0
CCc1ccccc1NC(=O)Cn1nnc(-c2cccnc2)n1	8.0%	1.02	1.12	12.0	i	12.0
O=C(Nc1cccc2nsnc12)c1cccs1	9.0%	1.1	3.61*!	6.0	nt	11.0
O=C(CC1Nc2ccccc2NC1=O)NC1CCCCC1 (stereo not drawn)	16.0%	1.04	2.05*	6.0	i	15.0
CCS(=O)(=O)c1ccc(S(=O)(=O)CC)s1	1.0%	1	1.03	6.0	i	0.0
